# Source: PubChem BioAssay
# This is a sample that favours compounds with a hit; in the whole collection about 11% have one here.
# Tau fluor cs – Counterscreen qHTS for Inhibitors of Tau Fibril Formation, Fluorescence Polarization | tau K18 P301L Alexa594 fluorescence, heparin fibrillization | 280,000 tested, 0.93% active | Potency, µM (doses to about 57.7 µM) | AID 1463, 2008; note: nearly all actives have a fitted effect of over 55% in size
#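 Human tau K18 P301L (15 uM unlabeled, 0.24 uM Alexa 594-labeled) in 100 mM sodium acetate pH 7 with 20 uM heparin, 6 hr at 37 C. ThT 30 uM added, 1 hr ambient; Alexa 594 FP and total fluorescence read at 555/632 nm.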
# Tau FP inhib – qHTS for Inhibitors of Tau Fibril Formation, Fluorescence Polarization; Microtubule-associated protein tau (Homo sapiens), P10636; K18 P301L tau heparin fibrillization, Alexa594 FP, 6 h; Potency, µM (titrated, usually from 57.7 µM), hits mostly inhibitors; 280,000 tested, 0.39% active; note: nearly all actives have a fitted effect of over 55% in size
# Target sequence (P10636 561-689 P618L limits assumed): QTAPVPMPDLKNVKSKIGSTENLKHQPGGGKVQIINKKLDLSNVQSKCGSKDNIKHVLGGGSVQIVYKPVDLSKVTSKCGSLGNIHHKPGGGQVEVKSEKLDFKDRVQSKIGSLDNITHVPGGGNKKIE
#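 K18 P301L tau (15 uM unlabeled/0.24 uM Alexa 594-labeled, final) + compound + heparin 20 uM final; 100 mM NaOAc pH 7; 6 hr 37 C; ThT 30 uM final added, 1 hr RT; FP ex 555/em 632 nm.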
# G9a block – qHTS Assay for Inhibitors of Histone Lysine Methyltransferase G9a. Histone-lysine N-methyltransferase EHMT2 (Homo sapiens), Q96KQ7. G9a H3K9 monomethylation, AlphaScreen, 2 h. Potency, µM (titrated, usually from 102 µM), hits mostly inhibitors. 350,000 tested, 8.8% active; note: nearly all actives have a fitted effect of over 75% in size
# Target sequence (Q96KQ7 913-1193 limits assumed): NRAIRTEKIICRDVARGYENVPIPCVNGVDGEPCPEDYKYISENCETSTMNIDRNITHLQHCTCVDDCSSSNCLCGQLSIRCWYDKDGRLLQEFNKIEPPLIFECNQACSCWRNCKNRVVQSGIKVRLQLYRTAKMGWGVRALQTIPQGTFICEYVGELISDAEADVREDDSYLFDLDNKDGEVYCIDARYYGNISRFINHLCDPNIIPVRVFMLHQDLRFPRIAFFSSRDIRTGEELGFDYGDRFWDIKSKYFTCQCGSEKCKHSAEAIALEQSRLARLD
#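 Signal arises when biotinylated H3K9 peptide, once monomethylated, bridges streptavidin donor and antibody-captured acceptor beads. Enzyme at 20 nM was preincubated 15 min with test compounds; peptide 500 nM and SAM 20 uM then reacted for 2 h.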
# Coupling enz – qHTS Assay for Inhibitors of Fructose-1,6-bisphosphate Aldolase from Giardia Lamblia: Coupling assay counterscreen; coupling enzyme system counterscreen, AmpLite Red fluorescence; activity change, negative = inhibition, % at 58.2 µM, hits read low; 290,000 tested, 0.67% active; AID 2472, 2010; in the data active = activity change below about -30%
#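 Fluorescence at 525 nm excitation and 598 nm emission measured inhibition of the coupled detection system without aldolase. Compounds (at 57.5 uM final) were preincubated 10 min at room temperature with coupling enzyme reagent before a 20 min substrate/AmpLite Red step.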
# Tau ThT inhib – qHTS for Inhibitors of Tau Fibril Formation, Thioflavin T Binding | Microtubule-associated protein tau (Homo sapiens), P10636 | recombinant tau K18 P301L (four-repeat tau fragment), heparin-induced fibrillization, ThT fluorescence | Potency, µM (highest dose often 57.4 µM), actives largely listed as inhibitors | 270,000 tested, 2.1% active | AID 1460, 2008; note: nearly all actives have a fitted effect of over 55% in size
#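 Recombinant human tau K18 fragment […] carrying P301L, 15 uM unlabeled plus 0.24 uM Alexa 594-labeled, was fibrillized with 20 uM heparin in 100 mM sodium acetate pH 7 for 6 hr at 37 C; 30 uM ThT fluorescence read after 1 hr.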
# Sfp PPTase inh – qHTS Assay for Inhibitors of Bacillus subtilis Sfp phosphopantetheinyl transferase (PPTase). Biochemical Sfp PPTase activity, qHTS. Potency, µM, actives largely listed as inhibitors. 310,000 tested, 3.5% active. 4'-phosphopantetheinyl transferase ffp (Bacillus subtilis), Q9F4F7;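 note: the enzyme is Sfp with the accession as filed and its product quenches rhodamine fluorescence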
#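 With Hepes-Na pH 7.6 buffer containing 10 mM MgCl2, Sfp (15 nM) modified BHQ-2-YbbR (12.5 uM) using rhodamine-CoA (5 uM). Two reads 30 minutes apart at 525/598 nm yielded each well's rate.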
# A number is an active result; i = inactive; ? = inconclusive; nt = not tested or not shown; [ ] = dose if it differs, or a comment. Unless noted, calls come from the whole dose curve; as a rule, active = well fitted curve in the direction sought with a large enough effect; inconclusive = small, poorly fitted or top-dose-only effect, or another doubt; inactive = no such curve, though single readings can be large; an effect the other way counts as inactive or inconclusive.
SMILES,Tau fluor cs,Tau FP inhib,G9a block,Coupling enz,Tau ThT inhib,Sfp PPTase inh
C=COCCn1c(=N)n(CCC)c2ccccc21,?,28µM,i,i,i,i
CC(NC(=O)CCc1nnc(CCCc2ccccc2)o1)c1ccccc1 (centres undefined),i,i,i[12.7 µM],i,i,i
CC(NC(=O)Cc1ccc(NC(=O)N2CCSc3ncccc32)cc1)c1ccccc1 (centres undefined),i,i,?,nt,i,nt
COc1ccccc1CNc1cc(-c2ccoc2)ncn1,nt,nt,i[0.501 µM],i,nt,28µM
O=C(N/N=C/c1cc(Br)c(Br)o1)c1ccc2c(c1)OCCO2,?,i,nt,i,?,4.5µM
Cc1cc2nc3c(=O)n(C)c(=O)n(C)c3nc2cc1N=CN(C)C,i,i,16µM,nt,i,nt
COc1ccc(Nc2ncc(C(=O)N3CCC(C(N)=O)CC3)c3ccccc23)cc1,i,i,i,i,i,i
Cc1cc(C)cc(OCC(=O)N(C)CC(=O)Nc2ccc(N3CCOCC3)cc2)c1,nt,nt,35µM,nt,nt,nt
Cc1cccc(NC(=O)CS(=O)(=O)c2cccc3nsnc23)c1,i,i,i,nt,i,nt
Cc1nc(SC2CC(=O)N(c3ccccc3)C2=O)n[nH]1 (centres undefined),i,i,nt,i,i,16µM
COc1ccc2c(c1O)C(=O)c1ccccc1C2=O,i,i,i[12.7 µM],i,?,i
Cc1ccc2cc(C#N)c(N3CCCN(C(=O)C4CCCO4)CC3)nc2c1 (centres undefined),i,i,i,i,i,i
O=C(O)CNCC1COc2ccccc2O1 (centres undefined),i,i,17.8µM,i,i,i
O=S(=O)(/N=C(\c1ccccc1F)N1CCCCC1)c1ccccc1,i,i,i,i,i,i
COc1ccc(N2CCN(c3nc(Nc4ccc(C)c(F)c4)nc(N4CCCC4)n3)CC2)cc1,?,i,7.1µM,i,i,i
O=C(CSc1nc2c([nH]c3ccccc32)c(=O)n1-c1ccccc1)Nc1ccc2c(c1)OCO2,?,i,i,nt,i,nt
CCOC(=O)c1c(C)[nH]c(C)c1S(=O)(=O)N1CCCC(C(=O)Nc2cc(C)ccc2C)C1 (centres undefined),i,i,i,nt,i,nt
COc1ccc(C2C(C(=O)c3cccs3)=C(O)C(=O)N2CCN2CCOCC2)c(OC)c1 (centres undefined),nt,nt,50.1µM,i,nt,i
CCOC(=O)c1c(C)[nH]c(C(=O)OCC(=O)NCc2ccc(OC)c(OC)c2)c1C,nt,nt,i,nt,nt,nt
CSc1nc2ccc(NC(=O)c3ccc(=O)[nH]c3)cc2s1,nt,nt,50µM,i,nt,i
COc1ccc(COCC(O)CN2CCCC(C(F)(F)F)C2)cc1 (centres undefined),nt,nt,20µM,i,nt,?
CCOc1ccc(CNC(=O)C(CC)n2nc(C)n3c(cc4occc43)c2=O)cc1OC (centres undefined),i,i,50µM,i,i,i
COc1ccc(CNC(=O)Cc2c(C)c3c(cc(C)c4c(C)c(C)oc43)oc2=O)cc1,i,i,i,nt,i,nt
Cc1cc(S(=O)(=O)N2CCCCCC2)c(Cl)cc1Cl,i,i,i,i,i,i
S=C1NC2=C(CCC/C2=C\c2ccc(Cl)cc2)C(c2ccc(Cl)cc2)N1 (centres undefined),i,i,nt,i,?,7.9µM
SMILES,Tau fluor cs,Tau FP inhib,G9a block,Coupling enz,Tau ThT inhib,Sfp PPTase inh
CC1CCCN(c2ccc3nc4ccccc4c(=O)n3n2)C1 (centres undefined),i,i,50.1µM,i,i,i
CNC(=S)N/N=C/c1c2ccccc2c(Cl)c2ccccc12,nt,nt,18µM,i,nt,i
Cn1cc(Br)c(C(=O)Nc2sc3c(c2C#N)CCC3)n1,i,i,35µM,i,?,i
COc1ccc(CNC(=O)C2CCN(c3nnc(-n4c(C)ccc4C)s3)CC2)c(OC)c1,i,i,i,nt,?,nt
CCOC(=O)c1c(-c2ccccc2)oc2ccc(O)cc12,nt,nt,i[0.501 µM],i,nt,40µM
Cc1ccc(-n2c(N)c(C(=O)NCc3ccco3)sc2=S)cc1,i,i,?,i,i,?
COc1ccc(-c2cc(C(=O)NCc3cccs3)no2)cc1,i,i,?,i,i,i
O=C(CSc1nnc(-c2cccc(Br)c2)o1)N1CCOCC1,nt,nt,i,i,nt,i
C#CCOCCOCCOCCNc1nc(N2CCN(C(=O)[C@H](C(C)C)n3cc(CCO)nn3)CC2)nc(N2CCN(C(=O)[C@H](CCCCN)n3cc(CCCC)nn3)CC2)n1,i,i,28µM,i,i,i
O=C(CS(=O)(=O)c1cn(CC(=O)N2CCCC2)c2ccccc12)Nc1ccccc1,nt,nt,i,nt,nt,i
O=C(N/N=C/c1ccc([N+](=O)[O-])o1)c1sc2ccccc2c1Cl,?,i,i[12.7 µM],i,3.55µM,i
CCOC(=O)C1CCCN(C(=S)NC2CCCCC2)C1 (centres undefined),i,i,i,i,i,i
COC(=O)C(C)Sc1nnc2cc(C)c3cc(C)cc(C)c3n12 (centres undefined),i,i,8.9µM,nt,i,nt
Cc1ccc(CNCC(=O)Nc2cccc(S(=O)(=O)NC3=NCCCCC3)c2)cc1,i,i,40µM,i,i,i
Cc1cccc(CN2CCN(Cc3ccco3)CC2)c1,nt,nt,10µM,i,nt,?
CCOC(=O)c1c(CN2CCN(c3ccccc3)CC2)oc2cc(Br)c(O)cc12,nt,nt,50µM,i,nt,i
Cc1cccc(NC(=O)Cn2c(=O)n(Cc3ccc(C(=O)NCc4ccc5c(c4)OCO5)cc3)c(=O)c3ccccc32)c1,i,?,i,nt,i,nt
Cc1noc(NS(=O)(=O)c2ccc(NC(=O)C(Cl)(Cl)Cl)cc2)c1C,nt,nt,i,i,nt,i
O=C(O)CC(NC(=O)Cc1ccccc1)c1cc([N+](=O)[O-])ccc1Cl (centres undefined),i,i,i,i,i,i
CCN1c2ccccc2-c2nc(SCC(=O)Nc3ccc(C)c(Cl)c3)ncc2S1(=O)=O,?,?,i,nt,i,nt
NC(=O)c1ccc(Nc2ccc([N+](=O)[O-])cc2[N+](=O)[O-])cc1,i,i,?,i,?,i
CCCN(Cc1ccccc1)C(=S)Nc1cccc(C(F)(F)F)c1,i,i,i,i,i,i
CC(=O)O[C@H]1CC(=O)OC(C)(C)C2CC(=O)[C@]3(C)C(CC[C@@](C)([C@@H](O[C@@H]4O[C@H](CO)[C@@H](O)[C@H](O)[C@H]4O)c4ccoc4)[C@@]34O[C@@H]4C(=O)O)[C@]21C (some centres undefined),nt,nt,i[12.7 µM],nt,nt,nt
Cc1ccc(S(=O)(=O)Nc2c(C)nn(C)c2C)cc1C,nt,nt,i,nt,nt,nt
CCCCN1CCc2nc(N3CCN(c4ncccn4)CC3)ncc2C1,i,i,18µM,nt,?,nt
CC1C(=O)C(C)C(c2ccccc2F)NC1c1ccccc1F (centres undefined),nt,nt,?,i,nt,i
COC(=O)C1=C(C(=O)OC)[C@@H]2N(C)c3ccc(OC)cc3[C@@]23C[C@@H](C(=O)OC)N=C3N1,i[11.6 µM],i[11.6 µM],i,i,i[11.5 µM],i
